Laboratory results taken from the supplement of paper PMC10338343.
± gives the standard deviation. In all, about 6,200 sequences were measured (“pre-steady-state target cleavage rate”: median about 0.29, highest 2% from about 2 on). The sample as a whole holds a higher share of the highest values than the screen did.

Each sequence was assayed on MIWI (PIWIL1) piRISC loaded with piRNA #1 (30 nt) (assay: pre-steady-state target cleavage rate (min^-1); MIWI and MILI are mouse PIWI proteins and EfPiwi is from a freshwater sponge; tags in brackets are library labels; higher = faster piRNA-guided slicing of the target). Settings: guide: piRNA #1 5'p-UGAGGUAGUAGGUUGUAUAGUAUCCAGAGG; auxiliary factor: 500 nM mouse GTSF1.
Outline: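 Active affinity-purified piRISC carrying one synthetic guide (1 nM) was mixed with a transcribed, DNA-blocked target RNA library […] in HEPES–potassium acetate buffer at 33 °C for 0–8 or 0–960 min, with or without 500 nM GTSF1 partner protein. Uncleaved targets were then sequenced and normalised to depth and to weakly complementary targets. Three trials were pooled, and k3 was capped at 0.0001 min^-1. A burst-and-steady-state fit was applied to obtain the pre-steady-state cleavage rate.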
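Further: 1 nM active piRISC with 0.1 nM target library at 33 °C single turnover.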

Sequence | pre-steady-state target cleavage rate
GGAGACGAUACUAUACAACAUACUACCUCA | 1.16 ± 0.077
CCUCUGGAUACUAUACAACCUACUACUUCA | 2.32 ± 0.16
GGUCUGGAAACUAUACAACCAACUACCUCA | 0.138 ± 0.015
GGAGACGAUACUAUACAACCUACUACCUCCA | 2.06 ± 0.12
CCUCUGGAUACUAUACAACCUACUACCUACA | 1.79 ± 0.096
CUUCUGGAUACUAUACAACCUACUACCUCA | 1.99 ± 0.11
GCUCUGGAUACUAUCACAACCUACUACCUCA | 1.62 ± 0.12
CCUCUGGUUACUUUACAACCUACUACCUCA | 2.24 ± 0.16
GGACUGGAUACUAUCCAACCUACUACCUCA | 1.76 ± 0.11
GCUCUGGAUACUAUCAACCUACUACCUCA | 1.78 ± 0.12
GGAGACCUUACUAUUCAACCUACUACGUCA | 0.678 ± 0.064
GCUCUGGAUACAUAUACAACCUACUACCUCA | 1.54 ± 0.083
CCACUGGAUUCUAUACAACCUACUACCUCA | 2.08 ± 0.12
GGAGACCUAUCUUUACAACCUACUACCUGA | 0.101 ± 0.025
GGUCGGGAUACUAUACAACCUACUACCUCA | 1.66 ± 0.11
GGAGACCAUACUAUACAACCUACCUACCUCA | 1.06 ± 0.066
GGUCUGCAUACUAUACAACCUACUACCUGA | 0.677 ± 0.13
GGAGACCUUAGUAUACAACCUACAACCUCA | 0.0975 ± 0.018
GCUUUGGAUACUAUACAACCUACUACCUCA | 1.91 ± 0.11
GGUCUGAGAUACUAUACAACCUACUACCUCA | 1.89 ± 0.11

Sequence | pre-steady-state target cleavage rate
GGAGUGCAUACUAUACAACGUACUACCUCA | 0.714 ± 0.039
GGUCUGGUUUCUAUACAACCUACUACCUCA | 1.8 ± 0.12
GGAGACCUUACUGUACAACCUACUACCUCA | 0.655 ± 0.077
GGACUGGAAACUAUAGAACCUACUACCUCA | 1.13 ± 0.08
CCACUGGAUACUAUACAACCUACUACCUCA | 1.8 ± 0.11
CCUCUAGGAUACUAUACAACCUACUACCUCA | 2.12 ± 0.12
GGAGUGGAGACUAUACAACCUACUACCUCA | 1.65 ± 0.099
GCACUGGAUUCUAUACAACCUACUACCUCA | 1.85 ± 0.096
CCUCUGGAAACUAUACAACCUACUACCACA | 2.19 ± 0.26
GCUCUGGAUACUACACAACCUACUACCUCA | 1.89 ± 0.095
GGACUGGAUAUUAUACAACCUACUACCUCA | 1.62 ± 0.11
GGUCUGGAUAGUAUACAUCCUACUACCUCA | 0.741 ± 0.083
GGUCUGGUUACUUUACAACCUACUACCUCA | 1.69 ± 0.13
CCUCUGAUACUAUACAACCUACUACCUCA | 2.11 ± 0.12
GGAGUGCAUACAAUACAACCUACUACCUCA | 1.11 ± 0.092
CCUCUCCAUACUAUACAACCUACUACCUCA | 2.04 ± 0.12
CCUGACGAUACUAUACAACCUACUACCUCA | 2.06 ± 0.12
GGAGACCUAUCUAAACAACCUACAACCUCA | 0.00335 ± 0.0022
GGAGUGGAUUCUAUACAACCUACUACGUCA | 0.522 ± 0.048
GGAGACCAUACUUUACAACCUACUACCUCA | 1.3 ± 0.087
